The source of these data is PubChem BioAssay (NCATS).

Assay [1] deals with RecQ-like DNA helicase BLM (Homo sapiens) (UniProt P54132). The assay is described as follows: qHTS for Inhibitors of WRN Helicase: BLM Helicase Counterscreen for WRN Inhibitors (AID 720503). Note: potency is the fitted concentration of half-maximal effect; nearly all actives have a fitted effect of over 60% in size. To be noted: Recombinant BLM helicase DNA unwinding, red fluorescence. In short, it runs like this: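 Reactions were started with 100 nM DNA substrate and 2 mM ATP (final) after compound and 1 nM BLM stood 15 min at room temperature in Tris-HCl pH 8.0 buffer with NaCl, MgCl2, DTT and Tween-20. Two red-fluorescence reads 15 min apart were normalized against DMSO and no-enzyme wells.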
(In qHTS, concentration-response curves come from the screen itself.)

The target of assay [2] is Tyrosyl-DNA phosphodiesterase 1 (Homo sapiens) (UniProt Q9NUW8). Description: Confirmation Assay for Inhibitors of Tyrosyl-DNA Phosphodiesterase (TDP1) (AID 489007). Note: potency is the fitted concentration of half-maximal effect; nearly all actives have a fitted effect of over 40% in size. To be noted: recombinant human TDP1 enzymatic activity, dose-response. A digest of the protocol: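 Tdp1 1 nM + cpd, 15 min RT; add biotin/phosphotyrosine-FITC oligo 15 nM, 5 min RT; add AS donor/acceptor beads 10 ug/ml, 10 min RT; read AlphaScreen. No-enzyme wells = max signal.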

For assay [3], the target named is Tumor susceptibility gene 101 protein (Homo sapiens) (UniProt Q99816). Description: qHTS Assay for Iinhibitors of HIV-1 Budding by Blocking the Interaction of PTAP/TSG101: Hit Validation (AID 651600). Note: % is set by controls: 0 for no effect and ±100 for the full control effect; nearly all actives have a fitted effect of over 70% in size. To be noted: PTAP peptide/TSG101 UEV interaction, biochemical assay; series mostly up to 57.5 µM. A digest of the protocol: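 Fluorescence polarization binding assay: Tsg101 binding domain (10 uM) mixed with compounds and FITC-labeled PTAP peptide (50 nM) in HEPES pH 7.5, 0.15 M NaCl, 0.01% Tween 20, EDTA, TCEP; 20 min at r.t.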
Chain of Tumor susceptibility gene 101 protein (Homo sapiens) (Q99816 whole entry, looked up, the tested form may be a part): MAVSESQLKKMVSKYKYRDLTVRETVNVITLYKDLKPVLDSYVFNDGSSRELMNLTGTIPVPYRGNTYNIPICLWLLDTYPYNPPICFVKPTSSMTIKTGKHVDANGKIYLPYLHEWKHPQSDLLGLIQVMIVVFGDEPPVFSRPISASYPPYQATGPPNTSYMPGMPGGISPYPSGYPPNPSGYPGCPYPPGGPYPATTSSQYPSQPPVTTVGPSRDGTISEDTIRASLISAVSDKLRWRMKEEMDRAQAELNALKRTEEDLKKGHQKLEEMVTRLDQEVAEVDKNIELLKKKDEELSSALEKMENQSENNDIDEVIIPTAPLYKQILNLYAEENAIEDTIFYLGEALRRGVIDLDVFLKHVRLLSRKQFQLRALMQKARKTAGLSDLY

The nature of assay [4]: AP1 Signaling Pathway (AID 357; active = well fitted curve in either direction with a large enough effect, not every such curve was filed as active;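 note: ME-180 reporter cells stimulated with EGF at its EC50 level; % is set by controls: 0 for no effect and ±100 for the full control effect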). To be noted: ME-180 AP-1-bla reporter, EGF-induced, beta-lactamase ratio, 5 h; at 7.69 µM (top of the series) unless noted. In short, it runs like this:
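Read-out was the 460nm/530nm emission ratio (excitation 405nm) after CCF4 loading for 2.5 hours at room temperature. Cells carried an AP-1-driven beta-lactamase reporter, were stimulated with EC50 EGF plus compound for 5 hours, and AC50 values came from titrations.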

The nature of assay [5]: NFAT Signaling Pathway (AID 444; active = well fitted curve in either direction with a large enough effect, not every such curve was filed as active;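 note: carbachol stimulus at about its EC50 of 1 µM final; % is set by controls: 0 for no effect and ±100 for the full control effect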). To be noted: Jurkat NFAT-bla M1, carbachol, beta-lactamase ratio, 5 h; at 7.69 µM (top of the series) unless noted. In short, it runs like this: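 Jurkat cells carrying an NFAT-driven β-lactamase reporter and co-transfected muscarinic M1 receptor were treated with compound plus carbachol (1 uM final, an EC50 level) for 5 h at 37 °C. CCF4 loading followed for 1 h at RT; 460/530 nm ratio gave %activity.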

A short description of assay [6]: Stat Signaling Pathway (AID 446; active = well fitted curve in either direction with a large enough effect, not every such curve was filed as active;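 note: ME-180 cervical cancer cells given 40 pM IL-6 alongside compound; SIE-controlled beta-lactamase reporter measured as 460/530 nm FRET emission ratio; % is set by controls: 0 for no effect and ±100 for the full control effect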). To be noted: ME-180 SIE beta-lactamase reporter, IL-6 stimulated, 5 h; at 7.69 µM (top of the series) unless noted. A digest of the protocol: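 Reporter line: ME-180 cervical carcinoma, SIE-beta-lactamase. Treatment: compound with 40 pM IL-6, 5 hrs, 37 C, in low-serum OPTI-MEM with 10 mM HEPES pH 7.3. Detection: 460/530 nm fluorescence.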

Assay [7] can be described thus: qHTS screen for small molecules that inhibit ELG1-dependent DNA repair: Hit Confirmation in Cell-Based Luciferin Assay (AID 624247). Note: % is set by controls: 0 for no effect and ±100 for the full control effect. To be noted: cell-free firefly luciferase luminescence counter-screen, ViewLux; series mostly up to 46.1 µM. A digest of the protocol: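 Steps: dispense substrate; pin in compound or DMSO; add luciferase; image light output on CCD-based reader.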

Assay [8] addresses ATPase family AAA domain-containing protein 5 (Homo sapiens) (UniProt Q96QE3). The assay is described as follows: HTS assay for small molecules that inhibit ELG1-dependent DNA repair in human embryonic kidney (HEK293T) cells expressing luciferase-tagged ELG1: Hit Confirmation (AID 624248). Note: potency is the fitted concentration of half-maximal effect; nearly all actives have a fitted effect of over 55% in size. To be noted: HEK293T ELG1-luciferase levels, luminescence; cells co-treated with 5-fluorouridine. In short, it runs like this:
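Cells (2,000/well) received 5-Fluorouridine plus pin-transferred compound or DMSO and were incubated 16 hr at 37 °C, 5% CO2. Luciferase activity was read by ONE-Glo luminescence after 30 min at room temperature; inhibitors suppress the signal.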

The target is the same in assay [9]. Description: qHTS screen for small molecules that inhibit ELG1-dependent DNA repair in human embryonic kidney (HEK293T) cells expressing luciferase-tagged ELG1: Hit Confirmation using MMS Stimulated ELG1 (AID 624249). Note: potency is the fitted concentration of half-maximal effect; nearly all actives have a fitted effect of over 60% in size. To be noted: HEK293T luciferase-tagged ELG1 level. In short, it runs like this:
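HEK293T cells carrying ELG1-luciferase, compounds added about 5 h after plating together with MMS at 10 µM final. Luciferase activity read 16 h after compound addition; suppression of signal scored.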

Assay [10] can be described thus: qHTS screen for small molecules that inhibit ELG1-dependent DNA repair: Hit Confirmation with MMS Viability (AID 624251). Note: potency is the fitted concentration of half-maximal effect; nearly all actives have a fitted effect of over 60% in size. To be noted: Cell viability with MMS. A digest of the protocol:
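Reporter HEK293T cells (ELG1-luc) receive compounds about 5 hours after plating, alongside 10 µM MMS, and are scored for viability by CellTiter-Glo following 16 hours of treatment.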

Assay [11] deals with Luciferin 4-monooxygenase (Photinus pyralis) (UniProt P08659). The assay is described as follows: qHTS screen for small molecules that inhibit ELG1-dependent DNA repair: Hit Confirmation in Biochemical Luciferin Assay (AID 624253). Note: % is set by controls: 0 for no effect and ±100 for the full control effect. To be noted: purified firefly luciferase, luminescence counter-screen; series mostly up to 57.5 µM. In short, it runs like this: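 Luminescent signal from firefly luciferase acting on its luciferin substrate reagent was recorded with a CCD plate imager after compounds or DMSO had been pinned into the substrate and enzyme added last.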

Assay [12] concerns the target Cytochrome P450 1A2 (Homo sapiens) (UniProt P05177). Description: p450-cyp1a2 (AID 410; calls by dose curve; note: potency is the fitted concentration of half-maximal effect). To be noted: recombinant CYP1A2, luciferin-ME demethylation, luminescence; series mostly up to 11.4 µM. In short, it runs like this:
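Luminescent readout of luciferin formed from Luciferin-ME by human CYP1A2; data normalized against complete inhibition by 57 uM furafylline. Enzyme 20nM, substrate 100uM at Km, 100mM KPO4 buffer, 60 min reaction at room temperature.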

For assay [13], the target named is Glucocorticoid receptor (Homo sapiens) (UniProt P04150). The assay is described as follows: GR-EFC Redistribution (AID 451; calls by dose curve; note: potency is the fitted concentration of half-maximal effect). To be noted: CHO-K1 GR-EFC translocation, beta-gal luminescence, 2 h. In short, it runs like this: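 CHO-K1 cells stably expressing nuclear-localized β-gal enzyme acceptor and GR fused C-terminally to the enzyme donor fragment; ligand-driven nuclear translocation restores β-gal by complementation. Compounds titrated up to 46 uM final, 2 h at 37 °C; luminescence read.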
Chain of Glucocorticoid receptor (Homo sapiens) (P04150 whole entry, looked up, the tested form may be a part): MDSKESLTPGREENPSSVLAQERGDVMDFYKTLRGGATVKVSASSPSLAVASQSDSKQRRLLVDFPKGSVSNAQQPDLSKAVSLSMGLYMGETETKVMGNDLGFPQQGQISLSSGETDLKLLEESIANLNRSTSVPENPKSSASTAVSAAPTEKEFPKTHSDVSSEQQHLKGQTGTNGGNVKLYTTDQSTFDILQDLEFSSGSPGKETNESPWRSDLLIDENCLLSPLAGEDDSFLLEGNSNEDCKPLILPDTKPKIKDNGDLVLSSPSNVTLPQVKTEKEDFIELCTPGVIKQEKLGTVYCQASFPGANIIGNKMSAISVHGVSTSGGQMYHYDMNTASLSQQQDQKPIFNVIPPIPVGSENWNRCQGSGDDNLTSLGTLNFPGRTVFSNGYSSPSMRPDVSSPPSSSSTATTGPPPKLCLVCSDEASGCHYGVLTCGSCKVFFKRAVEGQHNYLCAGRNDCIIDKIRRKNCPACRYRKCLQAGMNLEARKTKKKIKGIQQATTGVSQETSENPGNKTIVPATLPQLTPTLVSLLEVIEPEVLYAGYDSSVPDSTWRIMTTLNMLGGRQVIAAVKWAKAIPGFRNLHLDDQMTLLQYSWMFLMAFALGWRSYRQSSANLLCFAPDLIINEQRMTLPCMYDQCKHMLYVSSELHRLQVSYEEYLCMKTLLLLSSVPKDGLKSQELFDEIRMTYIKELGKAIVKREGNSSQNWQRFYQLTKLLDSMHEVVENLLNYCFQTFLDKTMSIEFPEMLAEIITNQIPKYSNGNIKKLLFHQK

Assay [14] is described as follows: Cytometric Cell-Based qHTS for Inhibitors of the mTORC1 Signaling Pathway in MEF (Tsc2-/-, p53-/-) Cells (AID 2660).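 Note: percent of cells above a phospho-rpS6 to PI ratio cutoff in each well; plate controls were DMSO for no effect and rapamycin for full effect.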 To be noted: mTORC1 pathway cytometry; series mostly up to 38.3 µM. In short, it runs like this:
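Immunofluorescence qHTS of rpS6 Ser235/236 phosphorylation: MEFs (Tsc2-/-, p53-/-) treated 24 h, 37 C, in DMEM + 10% FBS. Alexa-488 signal normalized to PI count, referenced to rapamycin (7.5 nM) and DMSO; PI cell number recorded for viability.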

The nature of assay [15]: High Content Imaging Cell-Based qHTS for Inhibitors of the mTORC1 Signaling Pathway in MEF (Tsc2-/-, p53-/-) Cells (AID 2666).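 Note: percent of cells scored positive for phospho-rpS6 Ser235/236 immunostaining by imaging.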 To be noted: at 38.3 µM (top of the series). In short, it runs like this: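 Read-out: % positive cells per well, with thresholds from highest- and lowest-signal wells, based on phospho-rpS6 (Ser235/236) intensity normalized to Hoechst nuclear stain. Cells: Tsc2-/-, p53-/- MEFs carrying empty vector; compound 24 hrs, 37 degree Celsius.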

Assay [16] in a line: High Content Imaging Cell-Based qHTS for Inhibitors of the mTORC1 Signaling Pathway in MEF Cells (AID 2667).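 Note: Tsc2-/- p53-/- MEFs stably re-expressing wild-type Tsc2 exposed 24 h; plate controls were DMSO wells for no effect and rapamycin control wells for full effect.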 To be noted: series mostly up to 38.3 µM. A digest of the protocol:
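MEF (Tsc2-/-, p53-/-, WT Tsc2 re-expressed); cpd 24 h, 37 °C; PFA fix; Alexa-488 anti-p-rpS6 Ser235/236, PI, Hoechst; IN Cell imaging; Hoechst/Alexa-488 intensity ratio; % active cells, thresholds set from rapamycin and DMSO wells.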

Assay [17] in a line: Cytometry Cell-Based qHTS for Inhibitors of the mTORC1 Signaling Pathway in MEF cells (AID 2668).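 Note: Tsc2-/- p53-/- mouse embryonic fibroblasts stably re-expressing wild-type Tsc2; percent cells positive for phospho-rpS6 Ser235/236 relative to propidium iodide stain; plate controls were DMSO wells for no effect and 7.5 nM rapamycin control wells for full effect.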 To be noted: mTORC1 pathway readout; series mostly up to 38.3 µM. In short, it runs like this: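 MEFs (Tsc2-/-, p53-/- stably expressing WT Tsc2) treated 24 h at 37 degree Celsius, fixed, stained with Alexa-488 anti-phospho-rpS6 Ser235/236 and propidium iodide; Acumen laser scanning. Reported as % positive cells, phospho-S6 normalized to PI.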

Assay [18] has as its target Ubiquitin carboxyl-terminal hydrolase 2 (Homo sapiens) (UniProt O75604). Description: qHTS Validation Assay for Inhibitors of Ubiquitin-specific Protease USP2a Using CHOP2 as the Reporter (AID 463106).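 Note: plate controls were DMSO for no effect and full inhibition by NEM for full effect.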 To be noted: USP2a cleavage of CHOP2 reporter, enzymatic; series mostly up to 38.3 µM. In short, it runs like this: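 USP2 core (10nM final) was preincubated with compound for 30min at RT in 20mM Tris-HCl pH 8.0, 2mM CaCl2, 2mM beta-mercaptoethanol, 0.05% CHAPS. Ub-CHOP2 and reporter substrate (25nM each) were added, and fluorescence (Ex 485/Em 531nm) was read after 60min.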

Assay [19] has as its target DNA polymerase III PolC-type (Bacillus subtilis (strain 168)) (UniProt P13267). Description: qHTS Validation Assay for the Inhibitors of DNA Replication in Gram-Positive Bacteria (AID 485295).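 Note: PicoGreen fluorescence of double-stranded DNA made on primed circular M13 template; 0% = DMSO wells and -100% = EDTA-quenched background wells.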 To be noted: Gram-positive bacterial DNA replication assay; series mostly up to 57.1 µM. In short, it runs like this:
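Reconstituted B. subtilis Pol III holoenzyme (PolC, beta clamp, SSB, primase) preincubated with compound, then M13Gori single-stranded circular template with dNTPs/NTPs added; room temperature reaction. Stopped with EDTA/PicoGreen; dsDNA fluorescence read, EDTA as full-inhibition control.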

The target in assay [20] is Tumor susceptibility gene 101 protein (Homo sapiens) (UniProt Q99816). The assay is described as follows: qHTS Validation Assay for Iinhibitors of HIV-1 Budding by Blocking the Interaction of PTAP/TSG101 (AID 485342; calls by dose curve; note: 0% is about no effect). To be noted: TSG101-PTAP binding, fluorescence polarization, 4-point titration; series mostly up to 115 µM. In short, it runs like this:
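Tsg101 binding domain (10 uM) with FITC-labeled PTAP peptide (50 nM) in HEPES pH 7.5 buffer, 20 min at r.t. with compounds. Binding measured by fluorescence polarization.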

Structures are written as SMILES. A number with no mark means an inactive call. Records with an inconclusive call do not appear. This is one part of the list. Active and inactive are the calls of the source. Unless noted, calls come from the whole dose curve; as a rule, active = well fitted curve in the direction sought with a large enough effect; inconclusive = small, poorly fitted or top-dose-only effect, or another doubt; inactive = no such curve, though single readings can be large; an effect the other way counts as inactive or inconclusive.

Chain of ATPase family AAA domain-containing protein 5 (Homo sapiens) (Q96QE3 whole entry, looked up, the tested form may be a part): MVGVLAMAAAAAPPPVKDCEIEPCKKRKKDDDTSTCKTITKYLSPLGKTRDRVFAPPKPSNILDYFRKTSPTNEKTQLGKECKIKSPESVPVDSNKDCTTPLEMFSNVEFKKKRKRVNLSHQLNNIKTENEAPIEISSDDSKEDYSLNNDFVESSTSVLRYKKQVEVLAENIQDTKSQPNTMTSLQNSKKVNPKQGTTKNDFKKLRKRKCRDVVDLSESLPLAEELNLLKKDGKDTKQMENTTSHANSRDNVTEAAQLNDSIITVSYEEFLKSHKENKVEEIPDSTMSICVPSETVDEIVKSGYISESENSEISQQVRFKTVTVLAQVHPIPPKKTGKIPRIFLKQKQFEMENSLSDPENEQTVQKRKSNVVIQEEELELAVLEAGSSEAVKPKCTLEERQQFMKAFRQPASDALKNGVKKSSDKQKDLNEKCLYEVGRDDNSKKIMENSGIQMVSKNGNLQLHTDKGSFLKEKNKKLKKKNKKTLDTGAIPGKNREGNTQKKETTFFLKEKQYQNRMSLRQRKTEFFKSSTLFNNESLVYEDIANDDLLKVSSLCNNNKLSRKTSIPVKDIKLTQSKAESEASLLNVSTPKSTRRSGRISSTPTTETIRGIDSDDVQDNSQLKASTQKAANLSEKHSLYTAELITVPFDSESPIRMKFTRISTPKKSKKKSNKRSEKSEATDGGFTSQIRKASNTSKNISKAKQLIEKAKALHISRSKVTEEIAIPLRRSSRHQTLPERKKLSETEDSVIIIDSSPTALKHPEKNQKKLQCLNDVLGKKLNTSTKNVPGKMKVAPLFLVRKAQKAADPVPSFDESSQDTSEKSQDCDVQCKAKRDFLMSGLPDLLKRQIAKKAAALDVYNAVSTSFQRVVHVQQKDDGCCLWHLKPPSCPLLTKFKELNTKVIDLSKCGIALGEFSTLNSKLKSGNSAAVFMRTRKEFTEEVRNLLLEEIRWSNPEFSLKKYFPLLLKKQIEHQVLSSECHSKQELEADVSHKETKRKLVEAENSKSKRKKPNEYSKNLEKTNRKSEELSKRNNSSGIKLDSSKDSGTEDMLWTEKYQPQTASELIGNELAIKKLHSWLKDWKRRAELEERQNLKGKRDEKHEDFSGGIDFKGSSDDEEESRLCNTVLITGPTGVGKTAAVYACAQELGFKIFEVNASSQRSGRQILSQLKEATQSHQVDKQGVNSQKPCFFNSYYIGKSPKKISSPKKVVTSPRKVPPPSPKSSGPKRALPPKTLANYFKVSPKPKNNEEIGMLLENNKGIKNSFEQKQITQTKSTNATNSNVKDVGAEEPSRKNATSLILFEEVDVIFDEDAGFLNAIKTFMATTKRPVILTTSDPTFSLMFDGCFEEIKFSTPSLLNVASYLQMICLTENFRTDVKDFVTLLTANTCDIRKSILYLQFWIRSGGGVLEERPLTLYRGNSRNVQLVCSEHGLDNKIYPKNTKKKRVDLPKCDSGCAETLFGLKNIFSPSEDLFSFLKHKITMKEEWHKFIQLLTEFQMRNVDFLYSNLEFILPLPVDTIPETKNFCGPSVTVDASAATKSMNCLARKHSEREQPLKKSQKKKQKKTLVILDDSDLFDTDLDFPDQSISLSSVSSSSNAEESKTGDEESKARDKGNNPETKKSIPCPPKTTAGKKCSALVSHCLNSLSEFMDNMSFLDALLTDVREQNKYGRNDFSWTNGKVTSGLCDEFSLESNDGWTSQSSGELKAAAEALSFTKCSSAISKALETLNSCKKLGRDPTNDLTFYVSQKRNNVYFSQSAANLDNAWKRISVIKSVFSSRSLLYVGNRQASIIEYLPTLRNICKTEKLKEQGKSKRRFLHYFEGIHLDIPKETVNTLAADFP
Chain of DNA polymerase III PolC-type (Bacillus subtilis (strain 168)) (P13267 whole entry, looked up): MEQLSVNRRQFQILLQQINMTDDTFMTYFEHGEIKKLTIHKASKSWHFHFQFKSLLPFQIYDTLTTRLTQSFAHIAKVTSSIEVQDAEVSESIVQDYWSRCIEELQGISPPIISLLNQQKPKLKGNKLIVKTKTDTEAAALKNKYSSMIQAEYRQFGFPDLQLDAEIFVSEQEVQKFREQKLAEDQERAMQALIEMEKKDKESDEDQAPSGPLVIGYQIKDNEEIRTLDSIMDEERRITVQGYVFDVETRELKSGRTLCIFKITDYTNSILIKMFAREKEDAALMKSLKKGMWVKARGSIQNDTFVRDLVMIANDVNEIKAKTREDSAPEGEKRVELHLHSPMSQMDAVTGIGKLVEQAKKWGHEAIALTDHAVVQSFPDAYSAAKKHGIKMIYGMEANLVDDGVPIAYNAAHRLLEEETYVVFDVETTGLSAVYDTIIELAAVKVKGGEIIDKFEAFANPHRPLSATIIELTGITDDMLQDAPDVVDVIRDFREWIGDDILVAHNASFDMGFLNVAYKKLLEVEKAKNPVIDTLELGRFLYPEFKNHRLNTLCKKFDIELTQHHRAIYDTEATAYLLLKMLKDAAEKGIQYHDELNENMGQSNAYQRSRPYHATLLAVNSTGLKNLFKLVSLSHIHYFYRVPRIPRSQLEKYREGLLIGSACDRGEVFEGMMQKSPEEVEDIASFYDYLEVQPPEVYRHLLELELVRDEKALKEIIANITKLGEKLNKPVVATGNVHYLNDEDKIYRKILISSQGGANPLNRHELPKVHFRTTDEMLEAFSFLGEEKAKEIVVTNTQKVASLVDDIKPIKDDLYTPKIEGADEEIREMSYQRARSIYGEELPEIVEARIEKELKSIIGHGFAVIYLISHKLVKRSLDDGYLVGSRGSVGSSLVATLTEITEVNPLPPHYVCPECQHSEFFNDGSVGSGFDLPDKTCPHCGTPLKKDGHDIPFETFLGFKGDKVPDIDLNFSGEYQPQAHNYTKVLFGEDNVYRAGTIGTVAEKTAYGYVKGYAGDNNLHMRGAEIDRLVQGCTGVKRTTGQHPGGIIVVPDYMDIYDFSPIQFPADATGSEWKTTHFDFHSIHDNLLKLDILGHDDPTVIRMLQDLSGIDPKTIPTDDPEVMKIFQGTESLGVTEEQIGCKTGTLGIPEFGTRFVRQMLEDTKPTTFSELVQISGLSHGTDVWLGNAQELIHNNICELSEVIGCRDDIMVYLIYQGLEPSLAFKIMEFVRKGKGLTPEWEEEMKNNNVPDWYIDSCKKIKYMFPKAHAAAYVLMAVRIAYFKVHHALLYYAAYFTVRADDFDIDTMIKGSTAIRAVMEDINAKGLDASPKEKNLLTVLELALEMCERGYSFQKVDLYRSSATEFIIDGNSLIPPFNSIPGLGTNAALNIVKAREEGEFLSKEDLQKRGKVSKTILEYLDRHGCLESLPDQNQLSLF
Chain of Ubiquitin carboxyl-terminal hydrolase 2 (Homo sapiens) (O75604 whole entry, looked up): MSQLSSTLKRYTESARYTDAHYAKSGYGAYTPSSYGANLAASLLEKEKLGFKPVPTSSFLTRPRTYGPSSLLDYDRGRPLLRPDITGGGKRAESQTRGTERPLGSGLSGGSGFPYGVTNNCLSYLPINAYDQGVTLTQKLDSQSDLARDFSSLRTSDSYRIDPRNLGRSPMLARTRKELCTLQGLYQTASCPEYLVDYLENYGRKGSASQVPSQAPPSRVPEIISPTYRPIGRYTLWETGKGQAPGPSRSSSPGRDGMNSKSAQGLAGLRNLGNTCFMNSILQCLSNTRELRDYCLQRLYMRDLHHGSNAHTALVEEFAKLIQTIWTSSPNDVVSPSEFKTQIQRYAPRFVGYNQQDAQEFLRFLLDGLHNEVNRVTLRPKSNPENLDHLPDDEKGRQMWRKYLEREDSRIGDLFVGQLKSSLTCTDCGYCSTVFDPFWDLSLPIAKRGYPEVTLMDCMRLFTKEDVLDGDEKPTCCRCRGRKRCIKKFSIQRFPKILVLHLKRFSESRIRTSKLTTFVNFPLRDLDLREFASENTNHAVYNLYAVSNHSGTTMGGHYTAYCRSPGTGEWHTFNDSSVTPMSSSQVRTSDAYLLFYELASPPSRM

With `N#Cc1ccccc1CN1C(=O)S/C(=C/c2cccn2-c2cccc(C(=O)O)c2)C1=O`, in assay [1], the Potency was 17.1 µM (active).

Turning to `Cc1cc(C)c2nc(-c3ccco3)cc(C(=O)O)c2c1`, the Potency in assay [2] is 15.8 µM (active).

In the case of `Oc1ccc2ccccc2c1N=Nc1nccs1`, the compound was classed as inactive in assay [3].

As to `CCN1CCc2c(C#N)c(NCc3ccccc3)nc(NCCO)c2C1`, the activity change, negative = inhibition in [4] is -9.55% [at 17.2 µM]; in assay [5], -11% [at 17.2 µM]. The activity, negative = inhibition in assay [6] is -0.118% [at 17.2 µM].

Regarding `Cc1nnc(N/N=C/c2ccccn2)[nH]c1=O`, the result in [7] and in [11] was inactive. Further, the Potency in assay [8] is 2.23 µM (active); in assay [9], 2.5 µM (active); in [10], 7.06 µM (active).

On to `CC[C@@H](CO)Nc1nc(NCc2ccccc2)c2ncn(C(C)C)c2n1`, for which the Potency was 12.6 µM (active) in assay [12] and above 46 µM in [13]. For the same compound, the compound was called inactive in assay [14], in [15], in assay [16], in assay [17], in assay [18] and in assay [19]. The compound was classed as inactive in assay [20].
